{
  "source": "PubChem BioAssay",
  "note": "A number with no mark means an inactive call.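 Rule for the calls: active = fluorescence slope higher than the sample average by over 3 SD (cut at about -0.22 in these data, passing the limit was not always enough); inactive = the rest.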",
  "data": [
    {"target": "Voltage-gated potassium channel subunit beta-2 (Rattus norvegicus) (UniProt P62483)", "sequence (P62483 whole entry, looked up)": "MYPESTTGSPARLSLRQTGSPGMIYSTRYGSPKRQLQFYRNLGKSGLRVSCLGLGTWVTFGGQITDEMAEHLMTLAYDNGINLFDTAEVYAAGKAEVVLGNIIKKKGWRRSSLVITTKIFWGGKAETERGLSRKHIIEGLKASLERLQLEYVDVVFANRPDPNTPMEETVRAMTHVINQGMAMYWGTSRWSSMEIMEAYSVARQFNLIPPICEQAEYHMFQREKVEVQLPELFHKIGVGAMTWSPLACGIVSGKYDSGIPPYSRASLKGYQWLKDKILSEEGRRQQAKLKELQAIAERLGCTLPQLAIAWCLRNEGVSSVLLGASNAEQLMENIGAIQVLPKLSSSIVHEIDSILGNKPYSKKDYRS", "assay": "inhibitors of rat Kvbeta2 reductase activity – biochemical, NADPH fluorescence, primary screen (AID 622);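 note: slope of raw intensity against log time taken from 70 to 1610 s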", "settings": "recombinant KvBeta, 4-cyanobenzaldehyde reduction, at 10 µM, active compounds read high", "values": [
      {"smiles": "N#CC1=C(SCc2ccccc2)NC2=C(C(=O)CCC2)C1c1ccc2c(c1)OCO2", "note": "(stereo unspecified)", "fluorescence slope": -0.525},
      {"smiles": "CC(=O)C1=C(O)C(=O)N(c2cccc(C(=O)O)c2)C1c1ccccc1F", "note": "(stereo unspecified)", "fluorescence slope": -0.505},
      {"smiles": "Cc1[nH]nc2cn[nH]c12", "fluorescence slope": -0.526},
      {"smiles": "CCCCOc1ccc(CSC(CC(=O)O)C(=O)O)cc1", "note": "(stereo unspecified)", "fluorescence slope": -0.433},
      {"smiles": "O=S(=O)(c1ccccc1)N1CCC(N2CCCCCC2)CC1", "fluorescence slope": -0.39},
      {"smiles": "COc1cccc(C2/C(=C(\\O)c3ccc4c(c3)OCCO4)C(=O)C(=O)N2CCN(C)C)c1", "note": "(stereo unspecified)", "fluorescence slope": -0.546},
      {"smiles": "CC1(C)CC(=O)C(C=NCC(O)c2ccccc2)=C(O)C1", "note": "(stereo unspecified)", "fluorescence slope": -0.354},
      {"smiles": "Cc1ccccc1C(=O)c1ccc2c(c1)n(C)c(=O)n2C", "fluorescence slope": -0.512},
      {"smiles": "COC(=O)C(NC(C)=O)(Nc1ccc(Br)cc1)C(=O)OC", "fluorescence slope": -0.537},
      {"smiles": "CCOC(=O)CSc1nc(N)c(C#N)c(-c2ccc(OC)cc2)c1C#N", "fluorescence slope": -0.52},
      {"smiles": "COc1cccc(/C(O)=C2/C(=O)C(=O)N(CCCN(C)C)C2c2cccc(Cl)c2)c1", "note": "(stereo unspecified)", "fluorescence slope": -0.436},
      {"smiles": "O=C(O)CC(NCc1ccco1)C(=O)OCC1CCCO1", "note": "(stereo unspecified)", "fluorescence slope": -0.369},
      {"smiles": "CNc1oc(-c2ccc(Cl)cc2)nc1C#N", "fluorescence slope": -0.263},
      {"smiles": "O=C(O)CCCC(=O)Nc1ccn(-c2ccccc2)n1", "fluorescence slope": -0.486},
      {"smiles": "CCOC(=O)C1=C(C)N=C2SC(C)C(=O)N2C1c1ccc(OC(C)=O)c(OC)c1", "note": "(stereo unspecified)", "fluorescence slope": -0.413},
      {"smiles": "CCOc1cccc(-c2nn3c(-c4ccco4)nnc3s2)c1", "fluorescence slope": -0.409}
    ]}
  ]
}
